Hits are enriched below; roughly 2.1% of the tested compounds scored in any of these assays.
BaF3 parental – reduces parental Ba/F3 cell viability, JAK2V617F counter-screen; inhibition, % at 5.6 µM; 220,000 compounds, 1.1% hits; CellTiter-Glo ATP luminescence;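 active = inhibition above a per-campaign cutoff, the mean inhibition of all tested compounds plus 3 SD, cut at about 27% in these data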;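 also: 0% = DMSO wells and 100% = JAK Inhibitor I control wells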
aSyn UTR inh – MLPCN primary screen, SNCA 5' untranslated region; alpha-synuclein 5'UTR reporter, inhibitor activity; 300,000 compounds, 0.82% hits; inhibition, % (tested at 7.5 µM); in the data active = inhibition above about 60%; inconclusive = no clear call, values can overlap the other calls;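 also: H4 neuroglioblastoma cells stably carrying SNCA 5'UTR luciferase fusion; 0% = DMSO wells and 100% = positive control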
IEC-6 tox – kills IEC-6 intestinal cells in KLF5 counter-screen; AID 1825; IEC-6 cytotoxicity, luminescence viability; inhibition, % at 5 µM; 290,000 compounds, 0.78% hits;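 also: 0% = plate median of test compound wells and 100% = cytotoxic reference compound wells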
Ba/F3 V617F tox – lowers viability of Ba/F3 cells expressing EpoR and JAK2V617F; 220,000 compounds, 1.1% hits; ATP luminescence; inhibition, % at 5.6 µM;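 active = inhibition above the campaign mean plus 3 SD over all tested compounds, cut at about 24% in these data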;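 also: cytokine-independent growth of Ba/F3 cells driven by EpoR plus mutant JAK2; 0% = DMSO-treated cells and 100% = JAK inhibitor I control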
APP 5UTR inh – APP translation inhibition; inhibition, % at 2 µM; SH-SY5Y APP 5'UTR-luciferase reporter, luminescence; 190,000 compounds, 0.82% hits;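 active = inhibition above a set limit, derived from the sample mean plus 3 SD, cut at about 45% in these data; inconclusive = one replicate passes the limit while the other fails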
KLF5 inhibitor – inhibitors of KLF5 expression; DLD-1 KLF5 promoter-luciferase reporter, luminescence; inhibition, % at 5 µM; 290,000 compounds, 0.23% hits;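 active = inhibition above a per-plate limit of that plate's mean compound inhibition plus 3 SD, cut at about 60% in these data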;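 also: 0% = DMSO wells and 100% = LY294002 at 200 µM; higher means less KLF5 promoter-driven luciferase light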
IEC-6 tox confirm – IEC-6 cytotoxicity, confirmation assay; inhibition, % at 5 µM; IEC-6 rat intestinal epithelial viability, luminescence; 1,900 compounds, 63% hits; shares compounds with IEC-6 tox;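 also: 0% = vehicle and 100% = reference cytotoxic drug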
An asterisk follows results filed as active; u = inconclusive; x = no result shown. Rule as the data show it, unless noted: active = inhibition above about 22%; inactive = the rest.

SMILES | BaF3 parental | aSyn UTR inh | IEC-6 tox | Ba/F3 V617F tox | APP 5UTR inh | KLF5 inhibitor | IEC-6 tox confirm
CC(C)c1ccc(Nc2ncccc2C(=O)O)cc1 | 11 | -101 | 58* | 7 | -140 | -186 | 26*
C(=N\Nc1nc(Nc2ccccc2)nc(N2CCOCC2)n1)/c1c[nH]c2ccccc12 | 67* | 4 | 86* | 78* | 21 | -34 | 97*
O=C(CSc1nc2ccccc2c(=O)[nH]1)Nc1ccccc1C(F)(F)F | x | 10 | 29* | x | x | -13 | 18
O=C(c1ccnc(Cl)c1)N1CCCC(N2CCN(c3ccccc3F)CC2)C1 (centres undefined) | x | 10 | -1 | x | x | 5 | x
COc1ccc2oc(-c3ccccc3[N+](=O)[O-])cc(=O)c2c1 | 53* | 7 | 44* | 65* | 2 | -28 | 48*
Cc1ccc2oc(=O)c(/C=C(\O)C(C)(C)C)nc2c1 | 2 | -48 | 0 | -2 | -4 | -17 | x
CCCc1nnc(SCC(=O)NC2CCCCC2)n1CCOC | x | -7 | 2 | x | x | -11 | x
CS(=O)(=O)c1sc(C#N)c2c1C(=O)CC(c1ccccc1)C2 (centres undefined) | 92* | 81* | 75* | 99* | x | -11 | 20
COc1ccc(Nc2cc(C)nc3ncnn23)c(OC)c1 | -2 | 1 | 2 | -4 | -4 | -2 | x
COc1ccc(C(=O)N/N=C/c2ccc(OC)c(COc3ccccc3)c2)cc1 | x | 9 | 0 | x | x | -41 | x
CC#CC(=O)N1CCC(CCc2ccccc2)(C(=O)OCC)CC1 | 0 | u | 27* | -1 | -12 | 6 | 12
Cc1cccc(NC(=O)CSc2nc3ccccc3nc2N2CCCC2)c1 | x | 34 | 32* | x | x | -10 | 5
COc1cccc(C(=O)COc2ccc3c(C)cc(=O)oc3c2)c1 | x | -106 | 28* | x | x | -34 | 18
COc1ccc2cc(/C=N/NC(=O)c3c(Cl)cnn3C)c(Cl)nc2c1 | 0 | 14 | 7 | 4 | -11 | 1 | x
Cc1cccc(NC2=NC(C)(C)N=C(N)N2)c1 | 101* | 98* | 77* | 99* | 4 | 20 | 70*
NC(N)=NS(=O)(=O)c1ccc(NC(=S)NC(=O)Cc2ccc(Cl)cc2)cc1 | x | -1 | 8 | x | x | -6 | x
Nc1nc(Cl)nc2c1ncn2[C@H]1C[C@H](O)[C@@H](CO)O1 | 95* | 84* | 90* | 101* | 76* | 19 | 68*
CC(=O)C(C(c1ccccc1)c1c[nH]c2ccccc12)[N+](=O)[O-] (centres undefined) | x | -30 | 32* | x | x | 22 | 21
CCC(C)NCCOCCOc1ccc(Cl)c2ccccc12 (centres undefined) | 1 | 3 | 34* | 5 | -4 | -14 | 15
COc1ccc(C(NC(=O)c2c(F)c(F)c(F)c(F)c2F)c2ccccc2)cc1 (centres undefined) | 1 | 21 | 27* | -4 | 7 | -7 | 11
O=C(O)CSc1cc(NS(=O)(=O)c2ccc(Cl)cc2)c2ccccc2c1O | x | 21 | 57* | x | x | -42 | -3
COc1cccc(CNC(=O)c2nnn(CC(=O)Nc3ccc(Br)cc3)c2N)c1 | x | 86* | 34* | x | x | 0 | 18
COc1ccc(Nc2nc(-c3sc(C)nc3C)cs2)cc1 | x | 39 | 76* | x | x | 44 | 56*
CCOc1ccc(-n2c(-c3ccc(Br)cc3)c[n+]3c2CCCCC3)cc1 | 79* | -7 | 29* | 96* | 1 | 21 | 21
Cc1[nH]c2ccccc2c1/C=N/Nc1nc(Nc2ccc(F)cc2)nc(N2CCOCC2)n1 | 10 | x | 56* | 0 | 13 | 18 | 96*
SMILES | BaF3 parental | aSyn UTR inh | IEC-6 tox | Ba/F3 V617F tox | APP 5UTR inh | KLF5 inhibitor | IEC-6 tox confirm
Cc1ccc(C(=O)Nc2cccc(C(F)(F)F)c2)cc1Nc1cnccn1 | x | 34 | x | x | x | x | x
CC1CCN(C(=O)COC(=O)Cc2ccc(Br)cc2)CC1 | x | 7 | -5 | x | x | -21 | x
c1ccc(-c2cn3nc(-c4ccccc4)cnc3n2)cc1 | 4 | x | -7 | 0 | -172 | -47 | x
Cc1ccc(NC(=O)c2cc(S(=O)(=O)N3CCOCC3)cs2)cc1 | x | -20 | 97* | x | x | -9 | 4
OCc1cn(-c2ccccc2)nc1-c1ccc(-c2nn(-c3ccccc3)cc2CO)cc1 | 3 | 25 | 3 | 3 | -10 | -38 | x
O=C(Cc1cn2ccsc2n1)OCc1ccccc1 | -1 | x | 35* | -2 | -6 | -14 | 19
COc1ccc(NC(=O)c2cccnc2N2CCOCC2)cc1 | -1 | 7 | 5 | 1 | -12 | -22 | x
O=C(c1ccco1)N1CCCC(c2nc3c(nnn3Cc3c(Cl)cccc3Cl)c(=O)[nH]2)C1 (centres undefined) | x | 17 | 1 | x | x | 7 | x
CCc1cc(C(=O)NC2CCCc3c2cnn3-c2cccc(C)c2C)n(C)n1 (centres undefined) | x | 42 | 31* | x | x | 1 | 25*
COc1ccc(S(=O)(=O)N2CCc3ccccc32)cc1C(=O)N1CCOCC1 | x | 3 | x | x | x | x | x
CCC(C(=O)O)N1C(=O)C2CCCCC2C1=O (centres undefined) | -5 | 1 | -2 | 3 | x | -29 | x
CCn1ncc([N+](=O)[O-])c1C(=O)Nc1ccc(C)c(C)c1 | x | 7 | -3 | x | x | -76 | x
COc1ccccc1/C=N/NC(=O)c1c(-c2ccccc2)noc1C | x | 15 | -1 | x | x | -7 | x
CCN1/C(=C/C=C/c2sc3ccccc3[n+]2CC)Sc2ccccc21 | x | 40 | x | x | x | x | x
COc1ccc(S(=O)(=O)NCc2ccccn2)cc1NC(=O)c1ccc(C)cc1 | x | -54 | x | x | x | x | x
O=C(N/C(=C\c1cccc(Br)c1)C(=O)N1CCCCC1)c1ccco1 | x | 14 | -4 | x | x | -9 | x
COc1ccc(-c2c(-c3cc(OC)c(OC)c(OC)c3)noc2C)cn1 | x | 76* | 80* | x | x | 55 | 54*
CCOc1ccc(S(=O)(=O)N2CCC(C(=O)NCc3ccccn3)CC2)cc1C | x | 44 | 12 | x | x | -12 | x
CNc1nc(-c2ccc3c(c2)CCN3C(=O)CC(C)(C)C)c(C)s1 | 7 | -118 | -2 | -2 | -4 | -13 | x
COc1cc(NS(=O)(=O)c2ccc(OC)c(C)c2C)c(OC)cc1Cl | 51* | -26 | 35* | 57* | 65* | 53 | 52*
COc1ccc(-c2c[n+]3c(n2-c2ccc(C)cc2)CCCCC3)cc1 | 73* | 1 | 29* | 94* | x | -12 | 21
CC(=O)N1CCN(C2c3cccc4cccc(c34)C2NS(=O)(=O)c2ccccc2)CC1 (centres undefined) | 0 | -25 | 3 | 2 | -10 | -24 | x
COc1ccc(CN(C)c2ncnc3sccc23)c(OC)c1OC | x | -9 | 23* | x | x | 32 | 10
Cc1nn(-c2ccccc2)c(N)c1N=Nc1cccnc1 | 6 | -48 | 8 | 1 | -51 | -28 | x
COc1ccc(Nc2c3ccccc3nc3ccccc23)cc1 | x | -55 | 74* | x | x | -5 | 31*
OC(CNCC1COc2ccccc2O1)COc1ccccc1F (centres undefined) | x | 2 | -3 | x | x | -41 | x
